# PMC5540273 (PLoS ONE, 2017)
# Where “and” joins values, the source holds several entries; their conditions need not be identical. Equal values may be shown once. Read-outs that look alike come from different tables or passages of the source.
# Columns and labels:
# CSF1R-autoinhibited = settings: concentration: 1 μM, replicates: in singlicate, n = 1
# CSF1R = settings: concentration: 1 μM, replicates: in singlicate, n = 1
# CSK = settings: concentration: 1 μM, replicates: in singlicate; n = 1
# CSNK1A1L = settings: concentration: 1 μM, replicates: in singlicate, n = 1
# CSNK1A1 = settings: concentration: 1 μM, replicates: in singlicate; n = 1
# CSNK1D = settings: concentration: 1 μM, replicates: in singlicate, n = 1
# CSNK1E = settings: concentration: 1 μM, replicates: in singlicate, n = 1
# CSNK1G1 = settings: concentration: 1 μM, replicates: in singlicate, n = 1
# CSNK1G2 = settings: concentration: 1 μM, replicates: in singlicate; n = 1
# CSNK1G3 = settings: concentration: 1 μM, replicates: in singlicate, n = 1
# CSNK2A1 = settings: concentration: 1 μM, replicates: in singlicate, n = 1
# CSNK2A2 = settings: concentration: 1 μM, replicates: in singlicate, n = 1
# CTK = tested on: T1, CTK; settings: concentration: 1 μM, replicates: in singlicate, n = 1
# T1 construct: gene MATK
# DAPK1 = settings: concentration: 1 μM, replicates: in singlicate, n = 1
# DAPK2 = settings: concentration: 1 μM, replicates: in singlicate, n = 1
# DAPK3 = settings: concentration: 1 μM, replicates: in singlicate; n = 1
# DCAMKL1 = tested on: T2, DCAMKL1; settings: concentration: 1 μM, replicates: in singlicate, n = 1
# T2 construct: gene DCLK1
# DCAMKL2 = tested on: T3, DCAMKL2; settings: concentration: 1 μM, replicates: in singlicate; n = 1
# T3 construct: gene DCLK2
# DCAMKL3 = tested on: T4, DCAMKL3; settings: concentration: 1 μM, replicates: in singlicate, n = 1
# T4 construct: gene DCLK3
# DDR1 = settings: concentration: 1 μM, replicates: in singlicate, n = 1
# 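Further: KINOMEscan kinase panel screen.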
structure (smiles),measurement,setting,value
Cc1cccc(-c2nc(Nc3ccc4[nH]nnc4c3)c3ccccc3n2)n1 [GW867587],%Inh,CSF1R-autoinhibited,0%
same,%Inh,CSF1R,0%
same,%Inh,CSK,0%
same,%Inh,CSNK1A1L,0%
same,%Inh,CSNK1A1,0%
same,%Inh,CSNK1D,4%
same,%Inh,CSNK1E,0%
same,%Inh,CSNK1G1,0%
same,%Inh,CSNK1G2,0%
same,%Inh,CSNK1G3,0%
same,%Inh,CSNK2A1,80%
same,%Inh,CSNK2A2,45%
same,%Inh,CTK,10%
same,%Inh,DAPK1,0%
same,%Inh,DAPK2,0%
same,%Inh,DAPK3,0%
same,%Inh,DCAMKL1,0%
same,%Inh,DCAMKL2,0%
same,%Inh,DCAMKL3,0%
same,%Inh,DDR1,0%
Cc1cc(N2CCC(NS(=O)(=O)c3ccc(F)cc3)CC2)nc(Nc2cccc(C#N)c2)n1.O=C(O)C(F)(F)F [GSK1653537],%Inh,CSF1R-autoinhibited,0%
same,%Inh,CSF1R,0%
same,%Inh,CSK,0%
same,%Inh,CSNK1A1L,35%
same,%Inh,CSNK1A1,25%
same,%Inh,CSNK1D,27%
same,%Inh,CSNK1E,52%
same,%Inh,CSNK1G1,27%
same,%Inh,CSNK1G2,5%
same,%Inh,CSNK1G3,15%
same,%Inh,CSNK2A1,1%
same,%Inh,CSNK2A2,11%
same,%Inh,CTK,0%
same,%Inh,DAPK1,0%
same,%Inh,DAPK2,0%
same,%Inh,DAPK3,2%
same,%Inh,DCAMKL1,0%
same,%Inh,DCAMKL2,0%
same,%Inh,DCAMKL3,0%
same,%Inh,DDR1,0%
Cc1ccc(C)c(NC(=O)NCCNc2ccnc(Nc3ccc(F)cc3)n2)c1 [GSK1379878],%Inh,CSF1R-autoinhibited,15%
same,%Inh,CSF1R,7%
same,%Inh,CSK,100%
same,%Inh,CSNK1A1L,0%
same,%Inh,CSNK1A1,11%
same,%Inh,CSNK1D,0%
same,%Inh,CSNK1E,33%
same,%Inh,CSNK1G1,0%
same,%Inh,CSNK1G2,0%
same,%Inh,CSNK1G3,24%
same,%Inh,CSNK2A1,5%
same,%Inh,CSNK2A2,0%
same,%Inh,CTK,0%
same,%Inh,DAPK1,0%
same,%Inh,DAPK2,0%
same,%Inh,DAPK3,11%
same,%Inh,DCAMKL1,19%
same,%Inh,DCAMKL2,0%
same,%Inh,DCAMKL3,0%
same,%Inh,DDR1,1%
Fc1cccc(COc2ccc(Nc3ncnc4sc(-c5ccc[nH]5)cc34)cc2Cl)c1 [GW707818],%Inh,CSF1R-autoinhibited,28%
same,%Inh,CSF1R,17%
same,%Inh,CSK,13%
same,%Inh,CSNK1A1L,0%
same,%Inh,CSNK1A1,0%
same,%Inh,CSNK1D,9%
same,%Inh,CSNK1E,8%
same,%Inh,CSNK1G1,0%
same,%Inh,CSNK1G2,3%
same,%Inh,CSNK1G3,31%
same,%Inh,CSNK2A1,0%
same,%Inh,CSNK2A2,0%
same,%Inh,CTK,0%
same,%Inh,DAPK1,28%
same,%Inh,DAPK2,0%
same,%Inh,DAPK3,22%
same,%Inh,DCAMKL1,28%
same,%Inh,DCAMKL2,0%
same,%Inh,DCAMKL3,30%
same,%Inh,DDR1,4%
COc1ccc(-c2oc3ncnc(N)c3c2-c2ccc(OC)cc2)cc1 [SB-589132],%Inh,CSF1R-autoinhibited,70%
same,%Inh,CSF1R,61%
same,%Inh,CSK,0%
same,%Inh,CSNK1A1L,12%
same,%Inh,CSNK1A1,0%
same,%Inh,CSNK1D,11%
same,%Inh,CSNK1E,43%
same,%Inh,CSNK1G1,0%
same,%Inh,CSNK1G2,0%
same,%Inh,CSNK1G3,12%
same,%Inh,CSNK2A1,30%
same,%Inh,CSNK2A2,40%
same,%Inh,CTK,0%
same,%Inh,DAPK1,0%
same,%Inh,DAPK2,0%
same,%Inh,DAPK3,37%
same,%Inh,DCAMKL1,14%
same,%Inh,DCAMKL2,7%
same,%Inh,DCAMKL3,36%
same,%Inh,DDR1,94.6%
CS(=O)(=O)CCNCc1nc(-c2ccc3ncnc(Nc4ccc(OCc5cccc(F)c5)c(Cl)c4)c3c2)cs1.Cl [GW583340],%Inh,CSF1R-autoinhibited,0%
same,%Inh,CSF1R,8%
same,%Inh,CSK,12%
same,%Inh,CSNK1A1L,0%
same,%Inh,CSNK1A1,0%
same,%Inh,CSNK1D,4%
same,%Inh,CSNK1E,45%
same,%Inh,CSNK1G1,17%
same,%Inh,CSNK1G2,0%
same,%Inh,CSNK1G3,24%
same,%Inh,CSNK2A1,2%
same,%Inh,CSNK2A2,17%
same,%Inh,CTK,0%
same,%Inh,DAPK1,25%
same,%Inh,DAPK2,0%
same,%Inh,DAPK3,6%
same,%Inh,DCAMKL1,16%
same,%Inh,DCAMKL2,0%
same,%Inh,DCAMKL3,0%
same,%Inh,DDR1,4%
Clc1cccc(-c2nc(Nc3ccncc3)c3ccccc3n2)c1 [GW873004],%Inh,CSF1R-autoinhibited,0%
same,%Inh,CSF1R,0%
same,%Inh,CSK,0%
same,%Inh,CSNK1A1L,7%
same,%Inh,CSNK1A1,29%
same,%Inh,CSNK1D,12%
same,%Inh,CSNK1E,23%
same,%Inh,CSNK1G1,3%
same,%Inh,CSNK1G2,10%
same,%Inh,CSNK1G3,18%
same,%Inh,CSNK2A1,0%
same,%Inh,CSNK2A2,14%
same,%Inh,CTK,0%
same,%Inh,DAPK1,0%
same,%Inh,DAPK2,0%
same,%Inh,DAPK3,11%
same,%Inh,DCAMKL1,13%
same,%Inh,DCAMKL2,0%
same,%Inh,DCAMKL3,41%
same,%Inh,DDR1,79%
COc1ccc(-c2nc3n(c2-c2ccncc2)CCC3)cc1 [SKF-104493],%Inh,CSF1R-autoinhibited; 1 µM,6% and 9%
same,%Inh,CSF1R; 1 µM,23% and 2%
same,%Inh,CSK,0%
same,%Inh,CSNK1A1L; 1 µM,12% and 0%
same,%Inh,CSNK1A1,0%
same,%Inh,CSNK1D; 1 µM,40% and 18%
same,%Inh,CSNK1E; 1 µM,22% and 7%
same,%Inh,CSNK1G1; 1 µM,0% and 13%
same,%Inh,CSNK1G2,0%
same,%Inh,CSNK1G3; 1 µM,6% and 14%
same,%Inh,CSNK2A1; 1 µM,0% and 2%
same,%Inh,CSNK2A2; 1 µM,13% and 15%
same,%Inh,CTK; 1 µM,25% and 0%
same,%Inh,DAPK1; 1 µM,82% and 21%
same,%Inh,DAPK2; 1 µM,0% and 6%
same,%Inh,DAPK3,0%
same,%Inh,DCAMKL1; 1 µM,21% and 0%
same,%Inh,DCAMKL2,0%
same,%Inh,DCAMKL3; 1 µM,0% and 18%
same,%Inh,DDR1; 1 µM,33% and 67%
Fc1ccc(-c2ncn(CCCNCc3ccccc3)c2-c2ccncc2)cc1,%Inh,CSF1R-autoinhibited,19%
same,%Inh,CSF1R,4%
same,%Inh,CSK,0%
same,%Inh,CSNK1A1L,22%
same,%Inh,CSNK1A1,90.4%
same,%Inh,CSNK1D,96.6%
same,%Inh,CSNK1E,98.3%
same,%Inh,CSNK1G1,5%
same,%Inh,CSNK1G2,7%
same,%Inh,CSNK1G3,20%
same,%Inh,CSNK2A1,22%
same,%Inh,CSNK2A2,27%
same,%Inh,CTK,25%
same,%Inh,DAPK1,23%
same,%Inh,DAPK2,11%
same,%Inh,DAPK3,16%
same,%Inh,DCAMKL1,0%
same,%Inh,DCAMKL2,2%
same,%Inh,DCAMKL3,15%
same,%Inh,DDR1,18%
O=C(Nc1ccccc1)Nc1ccc(Oc2ccc3nccn3n2)cc1,%Inh,CSF1R-autoinhibited,0%
same,%Inh,CSF1R,39%
same,%Inh,CSK,0%
same,%Inh,CSNK1A1L,6%
same,%Inh,CSNK1A1,19%
same,%Inh,CSNK1D,1%
same,%Inh,CSNK1E,1%
same,%Inh,CSNK1G1,0%
same,%Inh,CSNK1G2,0%
same,%Inh,CSNK1G3,29%
same,%Inh,CSNK2A1,0%
same,%Inh,CSNK2A2,0%
same,%Inh,CTK,100%
same,%Inh,DAPK1,0%
same,%Inh,DAPK2,1%
same,%Inh,DAPK3,0%
same,%Inh,DCAMKL1,9%
same,%Inh,DCAMKL2,10%
same,%Inh,DCAMKL3,59%
same,%Inh,DDR1,98.6%
